± gives the standard deviation of the averaged measurements.
Legend:
[1] = test system: CLZ3 (HCA2 human fibroblast dual HR-NHEJ reporter); assay: NHEJ repair efficiency (GFP+ cells) relative to control (log10 fold); higher = more non-homologous end joining; settings: 5 µM; doxycycline 0.5 ug/mL
[2] = test system: CLZ3 (HCA2 human fibroblast dual HR-NHEJ reporter); assay: HR repair efficiency (tdTomato+ cells) relative to control (log10 fold); higher = more homologous recombination; settings: 5 µM; doxycycline 0.5 ug/mL
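Throughout, for HR repair efficiency (tdTomato+ cells) relative to control: compound given one day before doxycycline, which switches on I-SceI endonuclease expression to create double-strand breaks within the integrated reporter.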
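Throughout, for NHEJ repair efficiency (GFP+ cells) relative to control: compound given one day ahead of doxycycline, which switches on I-SceI endonuclease to cut the chromosomally integrated reporter and create DSBs.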

SMILES | NHEJ repair efficiency (log10) [1] | HR repair efficiency (log10) [2]
C[N+](C)(C)C[C@H](O)CC(=O)[O-] [L-Carnitine] | -0.0644 | 0.0663
CC(C)=CCc1c(O)ccc(C(=O)/C=C/c2ccc(O)cc2)c1O [Isobavachalcone] | 0.0115 | 0.0547
COc1cc(CNC(=O)CCCCCCC(C)C)ccc1O [Dihydrocapsaicin] | -0.263 | -0.256
O=C(O)[C@H]1O[C@@H](Oc2cc3oc(-c4ccc(O)cc4)cc(=O)c3c(O)c2O)[C@H](O)[C@@H](O)[C@@H]1O [Scutellarin] | -0.122 | 0.0441
C/C=C(/C)C(=O)O[C@@H]1[C@H](OC(C)=O)c2c(ccc3ccc(=O)oc23)OC1(C)C [Praeruptorin A] | -0.00436 | -0.0186
O=C1C[C@@H](c2ccc(O)cc2)Oc2cc(O)ccc21 [Liquiritigenin] | 0.037 | 0.142
Oc1ccc(/C=C/c2cc(O)cc(O)c2)cc1 [Resveratrol] | -0.0132 | 0.0336
COc1c(O)cc2c(c1O)C(=O)c1c(cc(C)c(O)c1OC)C2=O [Aurantio-obtusin] | 0.137 | 0.0361
C[C@@H]1O[C@@H](O[C@H]2[C@H](Oc3c(-c4ccc(O)cc4)oc4cc(O)cc(O)c4c3=O)O[C@H](CO)[C@@H](O)[C@@H]2O)[C@H](O)[C@H](O)[C@H]1O [Kaempferol 3-O-Neohesperidoside] | 0.0799 | 0.307
COc1cc(O)c(C(C)=O)cc1S(=O)(=O)O [Sodium Paeonol Sulfonate] | 0.0246 | 0.0512
Oc1cc(O)c2cc(O)c(-c3ccc(O)c(O)c3)[o+]c2c1 [Cyanidin Chloride] | -0.0642 | 0.00943
C[C@@]12C[C@@]3(O)O[C@@H](O1)[C@]1(COC(=O)c4ccc(O)cc4)[C@@H]3C[C@]12O[C@@H]1O[C@H](CO)[C@@H](O)[C@H](O)[C@H]1O [Oxypaeoniflorin] | 0.00873 | 0.0237
C/C(=C\C(=O)CC(C)C(=O)O)[C@H]1CC(=O)[C@@]2(C)C3=C(C(=O)C[C@]12C)[C@@]1(C)CC[C@H](O)C(C)(C)[C@@H]1C[C@@H]3O (stereo partly specified) [Ganoderenic Acid B] | 0.000561 | 0.021
OC[C@H]1O[C@H](OC[C@H]2O[C@@H](O[C@@H]3OC=C[C@H]4[C@H](O)[C@@H]5O[C@]5(CO)[C@@H]34)[C@H](O)[C@@H](O)[C@@H]2O)[C@H](O)[C@@H](O)[C@H]1O [Rehmannioside A] | 0.0412 | -0.0566
C[C@@]12C[C@@]3(O)O[C@@H](O1)[C@]1(COC(=O)c4ccccc4)[C@@H]3C[C@]12O[C@@H]1O[C@H](COC(=O)c2ccccc2)[C@@H](O)[C@H](O)[C@H]1O [Benzoylpaeoniflorin] | -0.0544 | -0.0282
COC(=O)C1=CO[C@@H](O[C@@H]2O[C@H](CO)[C@@H](O)[C@H](O)[C@H]2O)[C@H]2[C@@H]1[C@H](O)C[C@]2(C)OC(C)=O [8-O-Acetyl Shanzhiside Methyl Ester] | -0.0953 | -0.109
COc1ccc2ccc(=O)oc2c1CC=C(C)C [Osthole] | 0.0815 | -0.0645
C[C@@]1(CO)C[C@@H](O)C[C@@]2(C)[C@@H]3CC[C@](C)([C@@H](O)CO)C=C3CC[C@H]12 [Kirenol] | -0.121 | 0.0441
Cn1c(=O)c2c(ncn2C)n(C)c1=O [Caffeine] | 0.103 | 0.0527
CC(=O)OC1CC23CC(C)(O)C(CCC2C(C)(O)C2C4OC4C(C)(C)C12O)C3O (stereo unspecified) [Rhodojaponin Ii] | -0.0128 | -0.000636
CC1(C)CC[C@]2(C(=O)O[C@@H]3O[C@H](CO)[C@@H](O)[C@H](O)[C@H]3O)CC[C@]3(C)C(=CC[C@@H]4[C@@]5(C)CC[C@H](O[C@@H]6O[C@H](C(=O)O)[C@@H](O)[C@H](O)[C@H]6O[C@@H]6O[C@H](CO)[C@@H](O)[C@H](O)[C@H]6O)C(C)(C)[C@@H]5CC[C@]43C)[C@@H]2C1 [Ginsenoside Ro] | 0.13 | 0.3
CC(/C=C/C=C(\C)C(=O)O[C@@H]1O[C@H](CO[C@@H]2O[C@H](CO)[C@@H](O)[C@H](O)[C@H]2O)[C@@H](O)[C@H](O)[C@H]1O)=C\C=C\C=C(C)\C=C\C=C(/C)C(=O)O[C@@H]1O[C@H](CO[C@@H]2O[C@H](CO)[C@@H](O)[C@H](O)[C@H]2O)[C@@H](O)[C@H](O)[C@H]1O [Crocin I] | 0.0171 | 0.076
COc1cc(O)c2c(=O)c3c(O[C@@H]4O[C@H](CO)[C@@H](O)[C@H](O)[C@H]4O)ccc(O)c3oc2c1 [Swertianolin] | 0.00276 | 0.201
CCCCCCCCCCCCCCCCCC(=O)OC [Methyl Stearate] | -0.0143 | -0.0898
O=c1c(-c2ccc(O)cc2)coc2cc(O)ccc12 [Daidzein] | -0.0789 | -0.15
COC(=O)C1=CO[C@@H](O[C@@H]2O[C@H](CO[C@@H]3O[C@H](CO)[C@@H](O)[C@H](O)[C@H]3O)[C@@H](O)[C@H](O)[C@H]2O)[C@@H]2C(CO)=CC[C@H]12 [Genipin 1-Gentiobioside] | 0.0417 | 0.0278
O=c1c(-c2ccc(O)cc2)coc2cc(O[C@@H]3O[C@H](CO)[C@@H](O)[C@H](O)[C@H]3O)ccc12 [Daidzin] | -0.234 | 0.03

SMILES | NHEJ repair efficiency (log10) [1] | HR repair efficiency (log10) [2]
COc1ccc(/C=C/C(=O)O)cc1O [Isoferulic acid] | 0.104 | -0.0013
COc1ccc(-c2oc3c(CC=C(C)C)c(O[C@@H]4O[C@H](CO)[C@@H](O)[C@H](O)[C@H]4O)cc(O)c3c(=O)c2O[C@@H]2O[C@@H](C)[C@H](O)[C@@H](O)[C@H]2O)cc1 [Icarrin] | -0.0369 | 0.0409
O=C[C@H](O)[C@@H](O)[C@H](O)[C@H](O)CO[C@H]1O[C@H](CO[C@H]2O[C@H](CO)[C@H](O)[C@H](O)[C@H]2O)[C@H](O)[C@H](O)[C@H]1O [Manninotriose] | 0.0359 | 0.0215
CCCOC(=O)c1cc(O)c(O)c(O)c1 [Propyl gallate] | -0.0069 | 0.0457
CC(C)=CCc1cc2c(cc1O)oc(=O)c1c3ccc(O)cc3oc21 [Psoralidin] | 0.31 | -0.0999
COc1ccc(-c2oc3c(CC=C(C)C)c(O[C@@H]4O[C@H](CO)[C@@H](O)[C@H](O)[C@H]4O)cc(O)c3c(=O)c2O[C@@H]2O[C@@H](C)[C@H](O)[C@@H](O)[C@H]2O)cc1 [Icariine] | -0.13 | -0.0902
C[C@H](N)C(=O)O [Alanine] | 0.113 | -0.14
CC(=O)O[C@@H]1CC[C@@]2(C)[C@@H](CC[C@]3(C)[C@@H]2C(=O)C=C2[C@@H]4[C@@H](C)[C@H](C)CC[C@]4(C)CC[C@]23C)[C@@]1(C)C(=O)O [3-Acetyl-11-Keto-Beta-Boswellic Acid] | -0.179 | -0.0515
O=Cc1ccc(O)cc1 [4-Hydroxybenzaldehyde] | 0.0829 | 0.0974
CC1(C)C2CCC1(C)C(O)C2 (stereo unspecified) [Borneol] | 0.0116 ± 0.059 | 0.0372 ± 0.12
COc1cc(/C=C/c2ccc(O)cc2)cc(OC)c1 [Pterostilbene] | 0.127 | 0.242
COc1c2ccoc2c(OC[C@@H](O)C(C)(C)O)c2oc(=O)ccc12 [Byakangelicin] | 0.0236 | -0.0476
C[C@@H]1CC[C@]2(C(=O)O)CC[C@]3(C)C(=CC[C@@H]4[C@@]5(C)CC[C@H](O)[C@@](C)(CO)[C@@H]5CC[C@]43C)[C@@H]2[C@]1(C)O [Rotundic Acid] | -0.0308 | 0.0236
O=C(O)c1ccccc1O [Salicylic acid] | 0.019 | 0.0351
C=C(C)[C@@H]1CC[C@]2(C)[C@H](CC=C3[C@@H]4[C@@H](C)[C@H](C)CC[C@]4(C)CC[C@]32C)[C@@]1(C)CCC(=O)O [Roburic acid] | 0.15 | 0.128
O=C(O)c1cc(O)c2c(c1)C(C1c3cc(CO)cc(O)c3C(=O)c3c(OC4OC(CO)C(O)C(O)C4O)cccc31)c1cccc(OC3OC(CO)C(O)C(O)C3O)c1C2=O (stereo unspecified) [Sennoside D] | 0.274 | -0.297
C=C1CCC[C@]2(C)C=C3OC(=O)C(C)=C3C[C@@H]12 [Atractylenolide I] | 0.0524 | 0.0435
COC(=O)[C@H](c1ccccc1Cl)N1CCc2sccc2C1 [Clopidogrel bisulfate] | 0.138 | 0.138
Oc1cc(O)cc(/C=C/c2ccc(O)c(O)c2)c1 [Piceatannol] | 0.0759 | 0.0923
O=c1cc(-c2ccccc2)oc2cc(O)c(O)c(O)c12 [Baicalein] | 0.203 | 0.17
O=C(/C=C/c1ccc(O)c(O)c1/C=C/c1ccc(O)c(O)c1)O[C@H](Cc1ccc(O)c(O)c1)C(=O)O [Salvianolic Acid A] | 0.0713 | 0.0119
OC[C@H]1O[C@@H](Oc2c(O)cc(O)cc2/C=C/c2ccc(O)cc2)[C@H](O)[C@@H](O)[C@@H]1O [2,3,5,4'-Tetrahydroxy Stilbene 2-Ο-Β-D-Glucoside] | 0.157 | -0.0324
OCC1=C[C@@H](O)[C@]2(O[C@@H]3O[C@H](CO)[C@@H](O)[C@H](O)[C@H]3O[C@@H]3O[C@H](CO)[C@@H](O)[C@H](O)[C@H]3O)C=CO[C@@H](O[C@@H]3O[C@H](CO)[C@@H](O)[C@H](O)[C@H]3O)[C@H]12 [Rehmannioside D] | -0.165 | -0.0162
Oc1ccc2c(c1)OC[C@]1(O)Cc3cc(O)c(O)cc3[C@H]21 [Brazilin] | -0.0322 | -0.00638
O=Cc1ccc(CO)o1 [5-Hydroxymethyl-2-furaldehyde (5-HMF)] | -0.174 | -0.326
O=c1c(O)cc([C@H]2Oc3cc(O)cc(O)c3C[C@H]2O)cc2c([C@H]3Oc4cc(O)cc(O)c4C[C@H]3O)cc(O)c(O)c12 [Theaflavin] | 0.0294 | 0.0415
